Reference: publication PMC4336329 (PLoS ONE, 2015)
Out of some 310,000 compounds screened, about 14,000 (4.5%) showed an effect of 50% or more. The effect is printed as a negative number. Shown is part of a subset that was picked to be rich in strong results.

Molecular target: human ether-à-go-go-related gene (hERG) potassium channel (human, UniProt Q12809)
Test: primary screen, population patch clamp on CHO cells stably expressing hERG; higher = less effect of the substance
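Also: peak tail current of the secondary pulse compared with the same well before compound.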

human ether-à-go-go-related gene (hERG) potassium channel, sequence (Q12809 whole entry, looked up): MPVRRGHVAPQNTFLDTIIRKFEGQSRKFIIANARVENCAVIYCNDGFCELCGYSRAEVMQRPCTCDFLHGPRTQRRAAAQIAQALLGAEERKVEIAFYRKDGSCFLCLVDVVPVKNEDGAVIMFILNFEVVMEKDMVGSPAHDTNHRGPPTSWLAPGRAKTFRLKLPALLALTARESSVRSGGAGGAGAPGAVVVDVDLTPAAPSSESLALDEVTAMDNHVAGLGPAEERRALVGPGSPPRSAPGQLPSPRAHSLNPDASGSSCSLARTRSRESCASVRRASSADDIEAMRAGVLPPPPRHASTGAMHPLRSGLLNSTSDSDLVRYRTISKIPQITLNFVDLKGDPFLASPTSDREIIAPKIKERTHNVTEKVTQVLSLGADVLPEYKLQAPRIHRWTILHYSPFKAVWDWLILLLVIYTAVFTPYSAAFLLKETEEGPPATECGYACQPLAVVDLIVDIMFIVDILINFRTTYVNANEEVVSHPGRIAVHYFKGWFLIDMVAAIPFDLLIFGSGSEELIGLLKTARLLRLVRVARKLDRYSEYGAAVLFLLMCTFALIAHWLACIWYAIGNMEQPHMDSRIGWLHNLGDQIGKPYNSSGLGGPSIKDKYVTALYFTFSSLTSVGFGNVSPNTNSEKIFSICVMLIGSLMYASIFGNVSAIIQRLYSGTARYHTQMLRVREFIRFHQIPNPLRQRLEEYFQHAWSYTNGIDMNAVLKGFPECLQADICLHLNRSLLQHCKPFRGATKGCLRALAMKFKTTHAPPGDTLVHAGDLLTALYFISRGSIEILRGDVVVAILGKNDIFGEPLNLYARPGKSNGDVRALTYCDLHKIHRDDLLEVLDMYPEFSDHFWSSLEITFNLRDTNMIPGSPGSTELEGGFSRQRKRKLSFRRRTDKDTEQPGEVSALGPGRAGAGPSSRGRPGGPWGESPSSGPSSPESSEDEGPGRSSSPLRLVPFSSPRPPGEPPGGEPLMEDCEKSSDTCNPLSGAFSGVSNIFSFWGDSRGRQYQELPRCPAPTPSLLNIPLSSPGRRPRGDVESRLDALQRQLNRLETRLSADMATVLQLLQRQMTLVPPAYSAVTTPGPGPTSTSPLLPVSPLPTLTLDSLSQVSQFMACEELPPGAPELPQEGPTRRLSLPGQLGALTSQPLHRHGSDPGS

With `COc1ccc(S(=O)(=O)N2CCCCC2)cc1NC(=O)CCc1nc2ccccc2c(=O)[nH]1` as the molecule, how does the “hERG current change (%, negative = inhibition) at 10uM” value read?
Its value is 0.795%.

With `Cc1cnc(C(=O)OCC(=O)N2CCN(C(=O)c3ccco3)CC2)cn1` as the molecule, how does the “hERG current change (%, negative = inhibition) at 10uM” value read?
The value was -8.85%.

Which “hERG current change (%, negative = inhibition) at 10uM” value does the source give for `COc1ccc(N2CCN(C(CNC(=O)C(=O)NC3CC3)c3ccco3)CC2)cc1` (stereo not shown) here?
The value was 13.6%.

For `COc1ccc(-n2c(-c3ccccc3)nnc2-c2ccc(Cl)cc2)cc1`, which “hERG current change (%, negative = inhibition) at 10uM” value is on record?
The value was 4.96%.

Which “hERG current change (%, negative = inhibition) at 10uM” value does the source give for `COc1ccc(OCC(=O)Nc2c(C(=O)N3CCN(C)CC3)oc3ccccc23)cc1` here?
The value was -42%.

With `CN(C)Cc1c(O)ccc2occ(C(=O)c3ccccc3)c12` as the molecule, how does the “hERG current change (%, negative = inhibition) at 10uM” value read?
The value was -52.8%.

`CC(=O)N1CCN(c2ccc(C(N)=O)cc2[N+](=O)[O-])CC1` was tested. Which “hERG current change (%, negative = inhibition) at 10uM” value did it give?
Its value is 8.73%.

How did the “hERG current change (%, negative = inhibition) at 10uM” value turn out when `CCOC(=O)C1CCCN(c2nc3ccccc3nc2C(C#N)C(=O)OC(C)COC)C1` (stereo not shown) was run?
The value was -55.2%.

Which “hERG current change (%, negative = inhibition) at 10uM” value does the source give for `COc1cnc(-c2ccccc2)nc1Oc1cccc(C)c1C` here?
The value was -0.114%.

Which “hERG current change (%, negative = inhibition) at 10uM” value does the source give for `CCOc1ccc(NC(=S)N2CCCN(Cc3cccc(Cl)c3)C2)cc1` here?
Its value is -17.6%.

For `CCc1cc(=O)oc2c(CNCc3ccc(OC)cc3OC)c(O)c(Cl)cc12.Cl`, which “hERG current change (%, negative = inhibition) at 10uM” value is on record?
The value was 13.3%.

Which “hERG current change (%, negative = inhibition) at 10uM” value does the source give for `COc1ccc(Cl)cc1-n1c(C)cc(C=O)c1C` here?
The value was 4.29%.

Which “hERG current change (%, negative = inhibition) at 10uM” value does the source give for `Cc1cc(Nc2cccc(F)c2)n2nc(C)nc2n1` here?
The value was -12.1%.

Which “hERG current change (%, negative = inhibition) at 10uM” value does the source give for `Cn1ccnc1SCC(=O)Nc1nc2ccccc2s1` here?
The value was -25.1%.

`O=C(CN1CCOCC1)N1CCN(c2nnc(-c3ccccc3)c3ccccc23)CC1` was tested. Which “hERG current change (%, negative = inhibition) at 10uM” value did it give?
Its value is 7.35%.

How did the “hERG current change (%, negative = inhibition) at 10uM” value turn out when `CC(O)CN1CC(O)=C(c2nc3ccccc3s2)C1=N` (stereo not shown) was run?
The value was 3.89%.

For `C/C(=N\NC(=O)c1cc(-c2ccc(O)cc2)nc2ccccc12)c1cccnc1`, which “hERG current change (%, negative = inhibition) at 10uM” value is on record?
The value was 11.7%.

With `COCCn1c(COc2ccc(OC)cc2)nc2ccccc21` as the molecule, how does the “hERG current change (%, negative = inhibition) at 10uM” value read?
The value was -14.3%.

Which “hERG current change (%, negative = inhibition) at 10uM” value does the source give for `COc1ccc(CN2CCN(Cc3ccccc3F)CC2)c(OC)c1.O=C(O)C(=O)O` here?
Its value is -68.5%.

`O=C(NCCN1CCOCC1)c1sc2ccccc2c1Cl` was tested. Which “hERG current change (%, negative = inhibition) at 10uM” value did it give?
Its value is -6.21%.

How did the “hERG current change (%, negative = inhibition) at 10uM” value turn out when `O=C(COC(=O)c1ccccc1F)NC(=O)NC1CCCC1` was run?
Its value is 1.24%.

How did the “hERG current change (%, negative = inhibition) at 10uM” value turn out when `CCOC(=O)C1(CCCc2ccccc2)CCN(CCCn2cccn2)CC1` was run?
The value was -79.1%.

With `COc1ccc([N+](=O)[O-])cc1NC(=O)COC(=O)Cc1cc(OC)c(OC)c(OC)c1` as the molecule, how does the “hERG current change (%, negative = inhibition) at 10uM” value read?
The value was -17.8%.

For `CCc1ccc(NC(=O)CN(c2ccc(OC)cc2)S(=O)(=O)c2c(C)nn(C)c2C)cc1`, which “hERG current change (%, negative = inhibition) at 10uM” value is on record?
The value was -4.36%.

Which “hERG current change (%, negative = inhibition) at 10uM” value does the source give for `COc1ccnc2c1c(=O)n(Cc1ccc(F)cc1)c(=O)n2C` here?
The value was -6.22%.

With `COc1ccc(C2NC(C(=O)O)CS2)cc1COCC(F)(F)F` (stereo not shown) as the molecule, how does the “hERG current change (%, negative = inhibition) at 10uM” value read?
The value was 3.38%.

Which “hERG current change (%, negative = inhibition) at 10uM” value does the source give for `COc1cc2ccccc2cc1C(=O)N1CCN(c2ccccc2O)CC1` here?
Its value is -59.7%.

How did the “hERG current change (%, negative = inhibition) at 10uM” value turn out when `O=C(Nc1cccnc1)c1cc([N+](=O)[O-])ccc1Cl` was run?
Its value is -0.51%.

How did the “hERG current change (%, negative = inhibition) at 10uM” value turn out when `Oc1ccc(-c2cccc(-c3ccc(O)cc3)n2)cc1` was run?
Its value is 15.5%.

How did the “hERG current change (%, negative = inhibition) at 10uM” value turn out when `CCN(CC)S(=O)(=O)c1ccc(C(=O)OCC(=O)Nc2sc3c(c2C#N)CCCCC3)cc1` was run?
Its value is 8.12%.

For `COc1ccccc1NS(=O)(=O)c1ccc(NC(=O)c2nc3nc(C)cc(C(F)F)n3n2)cc1`, which “hERG current change (%, negative = inhibition) at 10uM” value is on record?
The value was -13.8%.

`Cc1c(Cl)cccc1NC(=O)C1COc2ccccc2O1` (stereo not shown) was tested. Which “hERG current change (%, negative = inhibition) at 10uM” value did it give?
Its value is 8.79%.

How did the “hERG current change (%, negative = inhibition) at 10uM” value turn out when `CCOC(=O)C1=C(N)Oc2c(oc(CO)cc2=O)C1c1c(F)cccc1Cl` (stereo not shown) was run?
Its value is 0.47%.

Which “hERG current change (%, negative = inhibition) at 10uM” value does the source give for `C=CCN(CC=C)C(=O)C1CCN(S(=O)(=O)c2ccc(N3CCCC3=O)cc2)CC1` here?
Its value is 5.01%.

How did the “hERG current change (%, negative = inhibition) at 10uM” value turn out when `O=C1c2ccccc2C(=O)N1CCSc1ncn[nH]1` was run?
Its value is 19.7%.

For `Cc1cc(=O)oc2c1ccc1ccccc12`, which “hERG current change (%, negative = inhibition) at 10uM” value is on record?
Its value is 18.7%.

With `CC[C@H](C)[C@H](NC(N)=O)C(=O)NCCc1ccc(OC)cc1` as the molecule, how does the “hERG current change (%, negative = inhibition) at 10uM” value read?
Its value is -0.532%.

With `O=C(NCCc1cccc(C(F)(F)F)c1)C1CCC(=O)N(CCc2cccc(F)c2)C1` (stereo not shown) as the molecule, how does the “hERG current change (%, negative = inhibition) at 10uM” value read?
Its value is -56.8%.

Which “hERG current change (%, negative = inhibition) at 10uM” value does the source give for `COc1ccccc1CNC(=O)C1CCN(S(=O)(=O)c2cccc([N+](=O)[O-])c2)CC1` here?
The value was -3.34%.

For `O=C(Nc1ccc(F)cc1)C1COc2ccccc2O1` (stereo not shown), which “hERG current change (%, negative = inhibition) at 10uM” value is on record?
The value was 9.07%.

How did the “hERG current change (%, negative = inhibition) at 10uM” value turn out when `O=C(CN1C(=O)S/C(=C\c2ccc(O)c([N+](=O)[O-])c2)C1=O)Nc1ccc(N2CCOCC2)cc1` was run?
The value was 12.2%.

How did the “hERG current change (%, negative = inhibition) at 10uM” value turn out when `O=[N+]([O-])c1ccc(C(=Nc2cccc3ccccc23)N2CCOCC2)cc1` was run?
Its value is -63.5%.

How did the “hERG current change (%, negative = inhibition) at 10uM” value turn out when `O=C(CSc1nnc(CNc2ccc(F)cc2)o1)N1CCCc2ccccc21` was run?
The value was 2.24%.

For `C/C=C\C=C\C(=O)Nc1cccc(C2=NOC3(C2)C[C@@H](C(N)=O)N(C(=O)C(c2ccccc2)c2ccccc2)C3)c1` (stereo partly shown), which “hERG current change (%, negative = inhibition) at 10uM” value is on record?
The value was 0.545%.

Which “hERG current change (%, negative = inhibition) at 10uM” value does the source give for `COc1ccc(NC(=O)CN2CCCC2)cc1` here?
Its value is 15.7%.

`Nc1ncc([N+](=O)[O-])cc1S(=O)(=O)c1ccccc1` was tested. Which “hERG current change (%, negative = inhibition) at 10uM” value did it give?
The value was 8.32%.

How did the “hERG current change (%, negative = inhibition) at 10uM” value turn out when `CC1(C)CC(NCCC(c2ccccc2)c2ccco2)CCO1` (stereo not shown) was run?
Its value is -52.5%.

`Cc1ccc(F)cc1NC(=O)N1CCN(c2ccnc3cc(Cl)ccc23)CC1` was tested. Which “hERG current change (%, negative = inhibition) at 10uM” value did it give?
The value was -67%.

With `COc1ccc2ncc(S(=O)(=O)c3ccccc3)c(N3CCN(c4ccccc4)CC3)c2c1` as the molecule, how does the “hERG current change (%, negative = inhibition) at 10uM” value read?
The value was -8.4%.

`O=C(C[n+]1cc(Br)cc(Br)c1)c1ccccc1.[Br-]` was tested. Which “hERG current change (%, negative = inhibition) at 10uM” value did it give?
Its value is 8.53%.

For `O=C(N/N=C/c1ccc(O)cc1)/C(=C/c1ccc([N+](=O)[O-])cc1)NC(=O)c1ccccc1`, which “hERG current change (%, negative = inhibition) at 10uM” value is on record?
The value was 8.54%.

How did the “hERG current change (%, negative = inhibition) at 10uM” value turn out when `O=C(NCC1CCCO1)C1CCN(c2ccc(S(=O)(=O)N3CCCC3)cc2)CC1` (stereo not shown) was run?
The value was -4.69%.

With `CCCC(=O)c1ccc(N2CCN(C(=O)OCC)CC2)c(F)c1` as the molecule, how does the “hERG current change (%, negative = inhibition) at 10uM” value read?
The value was -14.2%.

For `CCOC(=O)c1ccc(-n2c(CN3CCC(C(N)=O)CC3)nc3ccc([N+](=O)[O-])cc3c2=O)cc1`, which “hERG current change (%, negative = inhibition) at 10uM” value is on record?
Its value is -27.3%.

Which “hERG current change (%, negative = inhibition) at 10uM” value does the source give for `O=C(CNC(=O)c1cccc(OC(F)F)c1)OCc1cc(=O)n2cc(Br)ccc2n1` here?
Its value is -55.2%.

For `COCC1CCCN(Cc2nc(C(c3ccccc3)c3ccccc3)no2)C1` (stereo not shown), which “hERG current change (%, negative = inhibition) at 10uM” value is on record?
The value was -19.6%.

For `Cc1cc(Br)ccc1NC(=O)CN(C)C(=O)COc1cccc2c1OC(C)(C)C2`, which “hERG current change (%, negative = inhibition) at 10uM” value is on record?
Its value is -8.15%.

With `Cc1noc(/C=C/c2ccco2)c1S(=O)(=O)N1CCC(C(=O)N(C)Cc2ccccc2)CC1` as the molecule, how does the “hERG current change (%, negative = inhibition) at 10uM” value read?
Its value is -4.68%.

`CC(C)(C)C(=O)NCCCc1nc2ccccc2n1CCCOc1ccc(Cl)cc1` was tested. Which “hERG current change (%, negative = inhibition) at 10uM” value did it give?
Its value is -57.2%.

With `O=C(COc1ccc(Cl)cc1)N1CCN(C/C=C/c2ccccc2)CC1` as the molecule, how does the “hERG current change (%, negative = inhibition) at 10uM” value read?
Its value is -70.7%.

Which “hERG current change (%, negative = inhibition) at 10uM” value does the source give for `c1ccc2c(CSc3nnc(-c4ccncc4)o3)cccc2c1` here?
The value was -12.8%.
